VDR inhibitor: inhibitors of human vitamin D receptor; P11473; VDR-SRC2-3 peptide fluorescence polarization, 2 h; Potency, µM, for inactives: max response, negative = inhibition, usual class: inhibitors; hit rate 0.93% among 400,000; AID 504847; note: potency is the fitted concentration of half-maximal effect; % is set by controls: 0 for no effect and ±100 for the full control effect
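FP read-out; VDR + SRC2-3 coactivator peptide; 23 nl compound by pintool; 2 h RT incubation; reagents held at 4 deg C, protected from light.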
uPA surface inh: cell surface uPA generation inhibition; hit rate 0.31% among 330,000; Potency, µM (titrated, usually from 38.3 µM), for inactives: at the top dose activity change, negative = inhibition, usual class: inhibitors; cell surface uPA generation assay, qHTS; active = well fitted inhibition curve with a large enough effect; inconclusive = small, poorly fitted or top-dose-only effect; inactive = no such curve, though single readings can be large or run the other way; tested in mouse RAW 264.7 cells; note: potency is the fitted concentration of half-maximal effect; % is set by controls: 0 for no effect and ±100 for the full control effect; nearly all actives have a fitted effect of over 55% in size
TSHR antag: antagonists of human thyroid stimulating hormone receptor. P16473. TSHR-expressing cells, TSH-stimulated cAMP HTRF, 2 h; stronger effect = lower value. activity change, negative = inhibition, % at 11.5 µM. hit rate 0.2% among 330,000;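 active = activity change below a set negative limit, meaning inhibition stronger than a set level, cut at about -70% in these data; inconclusive = activity change between two set negative limits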; note: % is set by controls: 0 for no effect and ±100 for the full control effect
Target sequence (P16473 whole entry, looked up): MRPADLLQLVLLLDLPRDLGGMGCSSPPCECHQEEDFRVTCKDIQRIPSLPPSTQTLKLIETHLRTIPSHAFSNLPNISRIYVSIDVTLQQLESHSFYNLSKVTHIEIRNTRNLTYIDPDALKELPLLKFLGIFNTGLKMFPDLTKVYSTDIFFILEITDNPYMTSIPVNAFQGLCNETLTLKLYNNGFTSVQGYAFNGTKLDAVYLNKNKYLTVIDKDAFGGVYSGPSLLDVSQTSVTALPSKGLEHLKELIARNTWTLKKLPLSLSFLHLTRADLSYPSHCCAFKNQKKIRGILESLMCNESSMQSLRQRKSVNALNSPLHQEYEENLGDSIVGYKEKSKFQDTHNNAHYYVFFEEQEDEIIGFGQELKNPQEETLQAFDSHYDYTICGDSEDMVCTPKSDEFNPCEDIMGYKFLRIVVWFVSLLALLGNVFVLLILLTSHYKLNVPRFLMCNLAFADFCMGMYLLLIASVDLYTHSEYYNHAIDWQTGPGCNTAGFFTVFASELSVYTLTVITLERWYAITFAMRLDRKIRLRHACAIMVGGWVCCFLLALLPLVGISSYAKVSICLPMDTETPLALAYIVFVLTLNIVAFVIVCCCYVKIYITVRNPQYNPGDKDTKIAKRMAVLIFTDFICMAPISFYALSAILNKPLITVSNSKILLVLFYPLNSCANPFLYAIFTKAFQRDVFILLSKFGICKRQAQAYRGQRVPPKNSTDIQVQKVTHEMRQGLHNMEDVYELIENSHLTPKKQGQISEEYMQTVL
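Antagonism was scored as loss of TSH-driven cAMP in TSHR cells, stimulated with 4nM TSH (EC80) for 2 hours at 37 deg C and detected by homogeneous HTRF competition immunoassay.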
TSG101-PTAP inh: blocks PTAP/TSG101 interaction to inhibit HIV-1 budding; Fluorescence polarization, FITC-PTAP peptide / Tsg101 binding; Potency, µM (doses to about 115 µM), for the others: top-dose activity change, negative = inhibition, usual class: inhibitors; 340,000 tested, under 10 active; Q99816; active = well fitted inhibition curve with a large enough effect in the main read-out, with a control signal flat, not every such curve was filed as active; inconclusive = small, poorly fitted or top-dose-only effect, or effect the other way, or a change in a side signal; inactive = no such curve, though single readings can be large or run the other way; note: potency is the fitted concentration of half-maximal effect; % of control where 0% means no effect
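Tsg101 binding domain (10 uM final) was mixed with compound and a FITC-labeled PTAP peptide (50 nM final) in HEPES pH 7.5 buffer with NaCl, Tween 20, EDTA and TCEP; fluorescence polarization was read after 20 min at r.t.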
PLK1 PBD block: inhibitors of human PLK1 polo-box domain binding; P53350; Plk1 PBD binding of FITC phosphopeptide, fluorescence polarization; Potency, µM, inactives show max response, negative = inhibition, most hits filed as inhibitors; hit rate 2.8% among 360,000; note: potency is the fitted concentration of half-maximal effect; series mostly up to about 57 µM; % is set by controls: 0 for no effect and ±100 for the full control effect; nearly all actives have a fitted effect of over 65% in size
The depositor's hits bear a star; ? = inconclusive; nt = not tested or not shown; ! = not confirmed by another sample. Sampled rows, rich in hits. Any-hit rate of the full collection: about 3.1%. Unless noted, calls come from the whole dose curve; as a rule, active = well fitted curve in the direction sought with a large enough effect; inconclusive = small, poorly fitted or top-dose-only effect, or another doubt; inactive = no such curve, though single readings can be large; an effect the other way counts as inactive or inconclusive.

SMILES	VDR inhibitor	uPA surface inh	TSHR antag	TSG101-PTAP inh	PLK1 PBD block
CC(=O)N1CCCc2cc(S(=O)(=O)N3CCCC(C(=O)NC(C)C)C3)ccc21 (stereo not drawn)	9%	nt	nt	nt	nt
Cc1ccc(-n2c(N)c(C(=O)NCc3ccco3)sc2=S)cc1	-14%	4%	-2	-4%	?
CCOc1ccc(Cl)cc1C(c1c(C)[nH][nH]c1=O)c1c(C)[nH][nH]c1=O	-1%	-3%	-9	-3%	?
O=C(CN1CCOCC1)Nc1ccc2c(c1)CCC2	?	-3%	0	-2%	27µM*
CN1C(=O)C(CC(=O)NC2CCCCC2)SC1=Nc1ccccc1 (stereo not drawn)	-22%	16%	18	2%	30µM*
COc1cccc(-c2cc(NCc3ccccc3)ncn2)c1	-2%	nt	nt	nt	nt
O=C(NCCCn1ccnc1)c1[nH]c(C(F)(F)F)nc1-c1ccccc1	nt	nt	nt	nt	0%
COC(=O)C1(C)NC(c2ccccc2C)C2C(=O)N(c3ccc(F)cc3)C(=O)C21 (stereo not drawn)	-23%	-1%	-4	-3%	30µM*
CCC(=O)Nc1ccc(S(=O)(=O)NCc2cccn2Cc2cccc(C)c2)cc1	16%	nt	nt	nt	nt
CCOC(=O)c1cnc2c(OC)cccc2c1N1CCN(c2ccc(OC)cc2)CC1	4%	-7%	2	-3%	24µM*
COc1cc(C)ccc1OCc1cc(C(=O)N2CCCCCC2)no1	?	2%	22	-7%	27µM*
O=C(CSc1ccccn1)Nc1ccc(Cl)cn1	-21%	?	-15	-9%	24µM*
Cn1c(CN2CCOCC2)nc2cc(NC(=O)COc3ccccc3)ccc21	?	-7%	-7	-3%	21µM*
O=C(NC1CCCCC1)c1ccc2c(c1)N(Cc1ccccc1F)C(=O)c1ccccc1S2	10%	nt	nt	nt	nt
CCCCn1c(=N)n(CCOc2ccccc2OC)c2ccccc21	-36%	nt	nt	nt	nt
CN(C)S(=O)(=O)c1cccc(NC(=S)Nc2cc(Cl)cc(Cl)c2)c1	-10%	7%	-10	-4%	?
COc1ccc(/C=C2\N=C(C)OC2=O)cc1OC(C)=O	50µM*	2%	-2	-5%	-25%
C[C@H](CO)N1C[C@H](C)[C@H](CN(C)C(=O)C2CC2)OCc2cnnn2CCCC1=O	nt	nt	nt	nt	-12%
CCOC(=O)c1oc2ccc(S(=O)(=O)n3nc(-c4ccc(Br)cc4)cc3N)cc2c1C	-19%	nt	nt	nt	nt
Nc1ccc(-n2cnc3cc([N+](=O)[O-])ccc32)cc1	-13%	-2%	-19	-2%	-4%
COc1ccc(S(=O)(=O)NC2CC(C)(C)NC(C)(C)C2)cc1	-1%	-8%	7	-6%	3%
O=C(NCCN1C(=O)S/C(=C\c2ccc(F)cc2)C1=O)C1CCN(S(=O)(=O)c2cccs2)CC1	?	8%	0	-4%	27µM*
CN(C)c1ccc(C=c2c3ccccc3n3c2c2c([n+]3C)CCCC2)cc1	43%	-11%	nt	?	-26%
O=C(CCN1CCOCC1)Nc1ccc2c(c1)CCC2	4%	-3%	5	-2%	2%
CC(=O)c1ccc(OC(=O)CCc2nc3ccccc3s2)cc1	40µM*	5%	7	-2%	?
SMILES	VDR inhibitor	uPA surface inh	TSHR antag	TSG101-PTAP inh	PLK1 PBD block
COc1ccc(Br)cc1CNC(=O)C1CCCN(S(=O)(=O)N2CC(C)CC(C)C2)C1 (stereo not drawn)	-13%	3%	4	-5%	-6%
Nc1nc2c(s1)COc1ccccc1-2	?	-3%	-3	-2%	19µM*
Cc1ccc(Sc2ncnc3onc(C)c23)cc1	-19%	-11%	-2	-8%	19µM*
Cc1ccc(C)c(NC(=O)c2ccc3c(c2)CCCN3S(C)(=O)=O)c1	7%	nt	nt	nt	nt
O=C(CN1CCN(S(=O)(=O)c2ccc(Br)cc2)CC1)N/N=C/c1ccc(Br)s1	-1%	10%	7	-5%	24µM*
Cc1ccc(C)c(NS(=O)(=O)c2ccc(NC(=O)CSc3ccc(Cl)cc3)cc2)c1	-14%	12%	3	-2%	24µM*
C=C1C[C@@]23CC[C@H]4[C@@](C)(CCC[C@@]4(C)C(=O)OC4OC(CO)C(O)C(O)C4O)[C@@H]2CC[C@]1(OC1OC(CO)C(O)C(O)C1OC1OC(CO)C(O)C(O)C1O)C3 (stereo partly drawn)	9%	nt	-7	nt	nt
CCOC(=O)c1nc(N)c(C(=O)OCC)[nH]1	-11%	5%	-1	0%	11µM*
COc1cccc(CC2(CO)CCCN(Cc3ccc(-c4ccco4)cc3)C2)c1 (stereo not drawn)	?	0%	-3	-1%	8.4µM*
Cn1nc([N+](=O)[O-])nc1Sc1nnc(-c2ccccc2)o1	-9%	-13%	25	-1%	-7%
O=C(O)c1cccc(Cn2c(Cl)c(/C=N/NC(=O)c3cc4ccccc4cc3O)sc2=O)c1	?	12%	-19	-2%	27µM*
O=S(=O)(NC(=S)c1ccccc1)c1ccc(Cl)cc1	-10%	3%	-3	-1%	15µM*
COc1ccc(/C=N\NC(=O)C2C(=O)NCC2c2ccccc2)cc1O (stereo not drawn)	?	7%	15	1%	3µM*
Nc1nc2cc(S(=O)(=O)NC3=NCCCCC3)ccc2s1	?	-6%	21	-3%	21µM*
CCOC(=O)c1c(-c2ccc(C)cc2)csc1NC(=O)c1cc(-c2ccc(C)c(F)c2)on1	6%	nt	nt	nt	nt
COc1ccc(-c2ccc(C3C4C=CCCC4(C)C(=O)N3Cc3ccccc3)c(F)c2)cc1 (stereo not drawn)	-24%	nt	nt	nt	nt
COc1cc(C(=O)NCCNC(=O)c2ccco2)cc(OC)c1OC	?	-1%	nt	-2%	27µM*
O=C(CCCCn1c(=O)[nH]c2ccsc2c1=O)NCc1ccc2c(c1)OCO2	6%	18%	1	-2%	-6%
C=CS(=O)(=O)c1sc(Cl)c(N2CCOCC2)c1[N+](=O)[O-]	?	-8%	?	-2%	0.53µM*
COc1ccc2nc(SCC(=O)NCc3ccc(OC)c(OC)c3)[nH]c2c1	?	5%	5	-1%	?
COc1ccccc1CNC(=O)CCS(=O)(=O)Cc1ccc(C)cc1	?	-3%	16	-2%	27µM*
Cc1noc2ncnc(Sc3ccc(Cl)cc3)c12	-25%	-15%	nt	-5%	?
CCOC(=O)c1cc(-c2ccccc2)sc1NC(=O)CCN1C(=O)c2ccccc2C1=O	-3%	1%	-9	0%	-1%
O=C(CCn1cnc2ccccc21)N/N=C/c1ccccc1O	-8%	?	4	-5%	8.4µM*

Compound activity as filed in PubChem BioAssay.
